The compounds below were run on ABL1. Conditions: read-out: apparent Kd; compound concentrations:100 nM and 1000 nM (sheet 'Samples'); n = 1.
Set-up: species or system human, MV4-11 + K-562 + COLO205 + SK-N-BE2 + OVCAR-8

SMILES | potency estimated from few doses [nM]
Cn1cc(-c2cnc(N)c3c(-c4ccc5c(c4)CCN5C(=O)Cc4ccccc4)csc23)cn1 [GSK2593074A] | 563
COc1cccc(-c2c[nH]c3c(N/N=C/c4ccncc4)ncnc23)c1 [GW814408X] | 1980
Cl.Cn1c(=O)c(Cc2ccc(F)cc2F)cc2cnc(NC3CCOCC3)nc21 [RO3308757-001] | 1760
COc1cc(/C=N/Nc2ncnc3[nH]ncc23)ccc1O [GW578748X] | 1250
CC(C)c1nc(-c2ccc(F)c(NS(=O)(=O)c3c(F)cccc3F)c2)c(-c2ccnc(Nc3ccc(N4CCOCC4)nc3)n2)s1 [GSK1804250A] | 970

These compounds were tested on ABL2. Conditions: read-out: apparent Kd; compound concentrations:100 nM and 1000 nM (sheet 'Samples'); n = 1.
Set-up: species or system human, MV4-11 + K-562 + COLO205 + SK-N-BE2 + OVCAR-8

SMILES | potency estimated from few doses [nM]
Cn1cc(-c2cnc(N)c3c(-c4ccc5c(c4)CCN5C(=O)Cc4ccccc4)csc23)cn1 [GSK2593074A] | 641
CNc1nccc(-c2c(-c3ccc(F)cc3)ncn2C2CCN(C)CC2)n1 [SB-222903] | 389
CC(=O)c1c(-c2ccncc2)[nH]c(-c2ccncc2)c1C [GW493036X] | 482
Cl.Cn1c(=O)c(Cc2ccc(F)cc2F)cc2cnc(NC3CCOCC3)nc21 [RO3308757-001] | 513
COc1cc2ncn(-c3cc(OCCCc4ccccc4)c(C(N)=O)s3)c2cc1OC [GSK205189A] | 956
CC(C)c1nc(-c2ccc(F)c(NS(=O)(=O)c3c(F)cccc3F)c2)c(-c2ccnc(Nc3ccc(N4CCOCC4)nc3)n2)s1 [GSK1804250A] | 126

What follows are compounds tested on ACAD11. Conditions: read-out: apparent Kd; compound concentrations:100 nM and 1000 nM (sheet 'Samples'); n = 1.
Set-up: species or system human, MV4-11 + K-562 + COLO205 + SK-N-BE2 + OVCAR-8

SMILES | potency estimated from few doses [nM]
N#Cc1cccc(Nc2nccc(-c3cnn4ncccc34)n2)c1 [GW778894X] | 228
Fc1ccc(-c2c(-c3ccncc3)[nH]c3nccnc23)cc1 [RO1155697-000] | 1300
COc1cc2ncn(-c3cc(OCc4ccncc4)c(C(N)=O)s3)c2cc1OC [GSK336313A] | 1400
COc1cc2ncn(-c3cc(OCc4cccs4)c(C(N)=O)s3)c2cc1OC [GSK312948A] | 766
Nc1nc(N)c2nc(-c3ccccc3)[nH]c2n1 [SKF-12778] | 1290
O=S(=O)(c1ccc(-c2ccnc3[nH]ccc23)cc1)N1CCCC1 [GSK846226A] | 693

What follows are compounds tested on BCR. Conditions: read-out: apparent Kd; compound concentrations:100 nM and 1000 nM (sheet 'Samples'); n = 1.
Set-up: species or system human, MV4-11 + K-562 + COLO205 + SK-N-BE2 + OVCAR-8

SMILES | potency estimated from few doses [nM]
COc1cccc(-c2c[nH]c3c(N/N=C/c4ccncc4)ncnc23)c1 [GW814408X] | 1150
CC(=O)c1c(-c2ccncc2)[nH]c(-c2ccncc2)c1C [GW493036X] | 277
Cl.Cn1c(=O)c(Cc2ccc(F)cc2F)cc2cnc(NC3CCOCC3)nc21 [RO3308757-001] | 477
COc1cc(/C=N/Nc2ncnc3[nH]ncc23)ccc1O [GW578748X] | 678
CC(C)c1nc(-c2ccc(F)c(NS(=O)(=O)c3c(F)cccc3F)c2)c(-c2ccnc(Nc3ccc(N4CCOCC4)nc3)n2)s1 [GSK1804250A] | 954

What follows are compounds tested on BUB1. Conditions: read-out: apparent Kd; compound concentrations:100 nM and 1000 nM (sheet 'Samples'); n = 1.
Set-up: species or system human, MV4-11 + K-562 + COLO205 + SK-N-BE2 + OVCAR-8

SMILES | potency estimated from few doses [nM]
Fc1ccc(-c2c(-c3ccncc3)[nH]c3nccnc23)cc1 [RO1155697-000] | 1970
CNc1nccc(-c2c(-c3ccc(F)cc3)ncn2C2CCN(C)CC2)n1 [SB-222903] | 1920
CC(C)c1nc(-c2ccc(F)c(NS(=O)(=O)c3c(F)cccc3F)c2)c(-c2ccnc(Nc3ccc(N4CCOCC4)nc3)n2)s1 [GSK1804250A] | 553

The compounds below were run on CDK7. Conditions: read-out: apparent Kd; compound concentrations:100 nM and 1000 nM (sheet 'Samples'); n = 1.
Set-up: species or system human, MV4-11 + K-562 + COLO205 + SK-N-BE2 + OVCAR-8

SMILES | potency estimated from few doses [nM]
N#Cc1cccc(Nc2nccc(-c3cnn4ncccc34)n2)c1 [GW778894X] | 373
Cl.Cn1c(=O)c(Cc2ccc(F)cc2F)cc2cnc(NC3CCOCC3)nc21 [RO3308757-001] | 331
COc1cc2ncn(-c3cc(OCCCc4ccccc4)c(C(N)=O)s3)c2cc1OC [GSK205189A] | 79.1

The compounds below were run on CDKL5. Conditions: read-out: apparent Kd; compound concentrations:100 nM and 1000 nM (sheet 'Samples'); n = 1.
Set-up: species or system human, MV4-11 + K-562 + COLO205 + SK-N-BE2 + OVCAR-8

SMILES | potency estimated from few doses [nM]
N#Cc1cccc(Nc2nccc(-c3cnn4ncccc34)n2)c1 [GW778894X] | 6.82
COc1cccc(-c2c[nH]c3c(N/N=C/c4ccncc4)ncnc23)c1 [GW814408X] | 1300
CC(=O)c1c(-c2ccncc2)[nH]c(-c2ccncc2)c1C [GW493036X] | 1670
CC(C)c1nc(-c2ccc(F)c(NS(=O)(=O)c3c(F)cccc3F)c2)c(-c2ccnc(Nc3ccc(N4CCOCC4)nc3)n2)s1 [GSK1804250A] | 984

These compounds were tested on CLK1. Conditions: read-out: apparent Kd; compound concentrations:100 nM and 1000 nM (sheet 'Samples'); n = 1.
Set-up: species or system human, MV4-11 + K-562 + COLO205 + SK-N-BE2 + OVCAR-8

SMILES | potency estimated from few doses [nM]
N#Cc1cccc(Nc2nccc(-c3cnn4ncccc34)n2)c1 [GW778894X] | 3.93
CNc1nccc(-c2c(-c3ccc(F)cc3)ncn2C2CCN(C)CC2)n1 [SB-222903] | 808
CC(=O)c1c(-c2ccncc2)[nH]c(-c2ccncc2)c1C [GW493036X] | 10.9
Cl.Cn1c(=O)c(Cc2ccc(F)cc2F)cc2cnc(NC3CCOCC3)nc21 [RO3308757-001] | 779
Nc1nc(N)c2nc(-c3ccccc3)[nH]c2n1 [SKF-12778] | 1150
COc1cc2ncn(-c3cc(OCCCc4ccccc4)c(C(N)=O)s3)c2cc1OC [GSK205189A] | 105
COc1cc(/C=N/Nc2ncnc3[nH]ncc23)ccc1O [GW578748X] | 1370

Source: PMC11062922 (Nature Chemical Biology, 2023)
